PubChem BioAssay (NCATS)
Records with an inconclusive call do not appear. The source made the active and inactive calls. Unless noted, the call rests on the fitted dose curve; in most records, active means well fitted curve in the direction sought with a large enough effect; inconclusive means small, poorly fitted or top-dose-only effect, or another doubt; inactive means no such curve, though single readings can be large; an effect the other way counts as inactive or inconclusive.

Tests used:
[1] = biological target: Lysosomal acid glucosylceramidase (Homo sapiens) (UniProt P04062); experiment: Glucocerebrosidase-p2 (AID 348; in the data active means potency below about 10 µM; further: potency means the concentration at half of the fitted maximal effect); settings: purified GBA, blue fluorogenic substrate, 40 min
Sequence of Lysosomal acid glucosylceramidase (Homo sapiens) (P04062 whole entry, looked up): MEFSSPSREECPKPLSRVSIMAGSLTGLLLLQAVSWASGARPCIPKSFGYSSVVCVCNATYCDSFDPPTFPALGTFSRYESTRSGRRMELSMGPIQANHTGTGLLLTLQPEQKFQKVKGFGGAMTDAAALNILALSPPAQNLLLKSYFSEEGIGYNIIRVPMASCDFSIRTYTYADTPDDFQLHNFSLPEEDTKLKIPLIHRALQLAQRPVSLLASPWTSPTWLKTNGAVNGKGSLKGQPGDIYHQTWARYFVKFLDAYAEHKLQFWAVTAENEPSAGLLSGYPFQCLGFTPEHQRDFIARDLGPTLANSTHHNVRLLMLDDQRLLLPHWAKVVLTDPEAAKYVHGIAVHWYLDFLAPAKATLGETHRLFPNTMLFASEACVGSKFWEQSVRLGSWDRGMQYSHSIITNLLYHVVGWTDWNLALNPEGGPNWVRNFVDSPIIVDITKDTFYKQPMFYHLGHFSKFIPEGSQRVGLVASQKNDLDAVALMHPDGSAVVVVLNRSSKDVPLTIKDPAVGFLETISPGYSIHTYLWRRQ
Procedure, shortened: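 Normal human glucocerebrosidase (0.2 nM) with blue fluorogenic substrate (80 uM final) in citrate/phosphate pH 5.9 with 10mM sodium taurocholate, 0.01% tween-20; 40 min RT, NaOH/glycine stop; fluorescence Ex 365/Em 440; AC50 from a titration from 0.6 nM upwards.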

[2] = biological target: Cytochrome P450 1A2 (Homo sapiens) (UniProt P05177); experiment: p450-cyp1a2 (AID 410; calls by dose curve; further: potency means the concentration at half of the fitted maximal effect); settings: recombinant CYP1A2, luciferin-ME demethylation, luminescence; series mostly up to 11.4 µM
Sequence of Cytochrome P450 1A2 (Homo sapiens) (P05177 whole entry, looked up): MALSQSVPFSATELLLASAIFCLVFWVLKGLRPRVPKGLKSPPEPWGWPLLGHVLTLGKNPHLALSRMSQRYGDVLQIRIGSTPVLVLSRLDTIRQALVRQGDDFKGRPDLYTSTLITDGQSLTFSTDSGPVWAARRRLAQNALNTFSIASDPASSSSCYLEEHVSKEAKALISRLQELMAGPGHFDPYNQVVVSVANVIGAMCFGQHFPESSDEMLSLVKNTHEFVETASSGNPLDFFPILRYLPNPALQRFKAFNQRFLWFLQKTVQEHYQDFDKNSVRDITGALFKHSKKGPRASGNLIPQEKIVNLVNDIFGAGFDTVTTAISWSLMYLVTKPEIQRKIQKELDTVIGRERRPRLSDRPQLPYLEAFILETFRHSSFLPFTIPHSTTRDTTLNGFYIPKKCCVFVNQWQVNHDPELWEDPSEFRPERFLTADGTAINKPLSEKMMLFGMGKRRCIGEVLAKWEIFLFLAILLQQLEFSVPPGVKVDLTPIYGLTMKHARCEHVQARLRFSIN
Procedure, shortened: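 20nM CYP1A2, 100uM Luciferin-ME (=Km), 100mM KPO4; cpd 10 min RT; +NADPH regen, 60 min RT; stop/detect 20 min; luminescence. Normalized to furafylline 57 uM = full inhibition.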

[3] = Cell Viability - Hek293 (AID 427;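 active means compounds whose dose-response curve shows a full or clear partial loss of cell viability, called from curve shape rather than a numeric limit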;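 further: potency means the concentration at half of the fitted maximal effect; cells exposed to compound for 40 hours at 37 °C before reading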); settings: qHTS
Procedure, shortened: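 Luminescent ATP content (CellTiter-Glo, 20 min at room temperature) was measured after a 40 hr, 37 °C compound exposure of HEK293 cells. AC50 values came from Hill-equation fits of qHTS concentration-response data normalized to DMSO and 100 uM tamoxifen.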

[4] = Cell Viability - HepG2 (AID 433; calls by dose curve;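 further: potency means the concentration at half of the fitted maximal effect; cells exposed to compound for 40 hours; potency for ATP loss meaning cytotoxicity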); settings: qHTS
Procedure, shortened: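 Read-out is luciferase-based quantitation of cellular ATP as a measure of viable HepG2 cells after 40 h treatment at 37 °C. Signal decrease is scaled between DMSO-only and 100 uM tamoxifen controls, with AC50 fitted by the Hill equation.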

[5] = Stat Signaling Pathway (AID 446; active means well fitted curve in either direction with a large enough effect, not every such curve was filed as active;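 further: ME-180 cervical cancer cells given 40 pM IL-6 alongside compound; SIE-controlled beta-lactamase reporter measured as 460/530 nm FRET emission ratio; on the % scale 0 is the no-effect control and ±100 the full control effect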); settings: ME-180 (cervical carcinoma) SIE beta-lactamase reporter, IL-6 stimulated, 5 h; at 7.69 µM (top of the series) unless noted
Procedure, shortened: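 FRET read-out (405 nm excitation, 460/530 nm emission) of a beta-lactamase reporter under a STAT-inducible element in ME-180 cervical carcinoma cells. Cells with compound receive 40 pM IL-6 for 5 h. Values are normalised to AC90 stimulation and AC90 JAK-inhibitor controls.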

[6] = biological target: Glucocorticoid receptor (Homo sapiens) (UniProt P04150); experiment: GR-GFP Redistribution (AID 450;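 active means compounds whose dose series gives a full or clear partial fitted curve of increased nuclear translocation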; further: potency means the concentration at half of the fitted maximal effect); settings: U2OS GR-GFP nuclear translocation, laser cytometry, 2 h
Sequence of Glucocorticoid receptor (Homo sapiens) (P04150 whole entry, looked up, the tested form may be a part): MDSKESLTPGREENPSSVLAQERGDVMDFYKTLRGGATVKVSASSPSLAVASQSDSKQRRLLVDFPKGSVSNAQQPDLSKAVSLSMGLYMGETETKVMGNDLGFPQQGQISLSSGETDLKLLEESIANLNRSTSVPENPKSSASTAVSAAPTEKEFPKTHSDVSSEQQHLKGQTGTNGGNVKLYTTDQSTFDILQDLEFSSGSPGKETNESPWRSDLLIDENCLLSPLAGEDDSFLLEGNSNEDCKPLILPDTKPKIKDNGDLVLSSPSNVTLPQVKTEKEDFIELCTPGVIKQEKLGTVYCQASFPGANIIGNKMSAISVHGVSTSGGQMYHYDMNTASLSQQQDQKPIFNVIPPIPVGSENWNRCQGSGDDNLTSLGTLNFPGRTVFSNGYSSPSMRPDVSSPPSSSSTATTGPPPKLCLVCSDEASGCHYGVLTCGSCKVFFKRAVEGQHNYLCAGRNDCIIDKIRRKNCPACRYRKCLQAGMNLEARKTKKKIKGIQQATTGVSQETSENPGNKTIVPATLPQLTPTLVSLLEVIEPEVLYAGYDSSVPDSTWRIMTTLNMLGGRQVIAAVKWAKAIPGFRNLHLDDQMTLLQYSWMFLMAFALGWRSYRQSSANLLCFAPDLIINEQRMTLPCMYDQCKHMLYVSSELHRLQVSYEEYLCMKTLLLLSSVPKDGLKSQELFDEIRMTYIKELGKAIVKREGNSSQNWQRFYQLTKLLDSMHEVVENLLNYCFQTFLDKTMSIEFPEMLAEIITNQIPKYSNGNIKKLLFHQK

[7] = biological target: Glucocorticoid receptor (Homo sapiens) (UniProt P04150); experiment: GR-EFC Redistribution (AID 451; calls by dose curve; further: potency means the concentration at half of the fitted maximal effect); settings: CHO-K1 GR-EFC translocation, beta-gal luminescence, 2 h
Procedure, shortened: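 Translocation of GR-ED fusion to nuclear EA restores b-gal, read by luminescence after 1 h room-temperature detection. Engineered CHO-K1 biosensor cells, 1,000/well, exposed 2 h at 37 C to titrations up to 46 uM final.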

[8] = Cell Viability - N2a (AID 540); settings: N2a mouse neuroblastoma cell viability; activity change, negative = cytotoxicity: at 92.2 µM (top of the series);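 further: potency means the concentration at half of the fitted maximal effect; cells exposed to compound for 40 h at 37 °C; nearly all actives have a fitted effect of over 45% in size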
Procedure, shortened: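 N2a mouse neuroblastoma, 1500 cells/well, 5 hr settle; compound 40 hr, 37 °C; CellTiter-Glo 20 min RT; luminescence; Hill-fit AC50.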

[9] = Cell Viability - NIH 3T3 (AID 541); settings: NIH 3T3 cell viability, qHTS; activity change, negative = cytotoxicity: at 92.2 µM (top of the series);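 further: potency means the concentration at half of the fitted maximal effect; cells exposed to compound for 40 hours; nearly all actives have a fitted effect of over 25% in size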
Procedure, shortened: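 qHTS format; 40 hr compound exposure, 37 °C; CellTiter-Glo luminescence (cellular ATP) read-out after 20 min at RT. Decrease in ATP = cytotoxicity; AC50 from standard Hill fit.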

[10] = Cell Viability - SH-SY5Y (AID 544); settings: SH-SY5Y neuroblastoma cell viability; viability change, negative = cytotoxic: at 92.2 µM (top of the series);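 further: cells exposed to compound for 40 hours; nearly all actives have a fitted effect of over 55% in size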
Procedure, shortened: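 SH-SY5Y, 1500 cells/well, 5 hr pre-incubation 37 °C; cpd 40 hr 37 °C; CellTiter-Glo 20 min RT; luminescence (ATP) read. qHTS concentration-response, Hill fit → AC50. Tamoxifen, doxorubicin as positive controls.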

[11] = Cell Viability - Mesenchymal (AID 546); settings: mesenchymal cells viability, qHTS; activity change, negative = cytotoxicity: at 91.7 µM (top of the series);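 further: potency means the concentration at half of the fitted maximal effect; cells exposed to compound for 40 hours before reading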
Procedure, shortened: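 CellTiter-Glo luminescence (intracellular ATP, 20 min room temperature) after 40 hr compound exposure at 37 °C of 1000 glomerulus-derived human kidney mesenchymal cells/well; AC50 values obtained by fitting qHTS concentration-response data to the Hill equation.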

[12] = biological target: 3',5'-cyclic-AMP phosphodiesterase 4B (Homo sapiens) (UniProt Q07343); experiment: qHTS Assay for Inhibitors of PDE-IV (AID 607; active means well fitted activation curve with a large enough effect in the main read-out, with a control signal flat, not every such curve was filed as active; further: % of control where 0% means no effect); settings: HEK293 ACTOne CNG channel cells, membrane potential fluorescence; series mostly up to 22.9 µM
Sequence of 3',5'-cyclic-AMP phosphodiesterase 4B (Homo sapiens) (Q07343 whole entry, looked up): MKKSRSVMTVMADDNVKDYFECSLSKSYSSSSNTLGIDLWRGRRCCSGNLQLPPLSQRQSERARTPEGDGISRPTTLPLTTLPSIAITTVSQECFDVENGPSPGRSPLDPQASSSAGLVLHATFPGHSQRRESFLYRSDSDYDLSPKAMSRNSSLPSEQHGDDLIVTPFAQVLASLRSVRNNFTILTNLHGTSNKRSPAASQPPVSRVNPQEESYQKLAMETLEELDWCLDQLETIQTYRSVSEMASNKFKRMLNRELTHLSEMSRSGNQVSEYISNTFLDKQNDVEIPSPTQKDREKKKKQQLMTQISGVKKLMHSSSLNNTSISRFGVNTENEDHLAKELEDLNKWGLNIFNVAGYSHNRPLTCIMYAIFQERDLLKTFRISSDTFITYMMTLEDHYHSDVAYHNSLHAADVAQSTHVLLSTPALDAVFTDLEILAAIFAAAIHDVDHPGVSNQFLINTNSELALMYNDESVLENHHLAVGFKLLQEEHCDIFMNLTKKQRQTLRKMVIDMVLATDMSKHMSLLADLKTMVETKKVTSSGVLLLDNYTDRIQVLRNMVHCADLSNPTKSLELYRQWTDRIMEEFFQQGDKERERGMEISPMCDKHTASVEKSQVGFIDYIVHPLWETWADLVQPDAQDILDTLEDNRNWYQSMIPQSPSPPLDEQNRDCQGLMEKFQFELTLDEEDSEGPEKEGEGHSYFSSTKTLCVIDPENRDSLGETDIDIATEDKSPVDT
Procedure, shortened: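 Cell-based read-out of cAMP via a modified cyclic nucleotide-gated channel and membrane potential dye (535/590 nm) in HEK293 cells expressing PDE4 endogenously. Compounds tested up to 22.9 uM final; 100 uM RO 20-1724 reference.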

[13] = Cellular Toxicity (caspase-3) HepG2 (AID 654); settings: HepG2 caspase-3 activation, luminescence; series mostly up to 92.2 µM;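 further: cells exposed to compound for 16 hours before reading; 0% = DMSO alone and 100% = caspase signal from 100 µM tamoxifen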
Procedure, shortened: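 Luminescent Caspase-Glo 3/7 readout after 16 hr compound exposure of human hepatocellular carcinoma HepG2 cells at 37 °C; qHTS concentration-response, normalized DMSO = 0%, 100 uM tamoxifen = 100%; AC50 by standard Hill equation.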

[14] = Cellular Toxicity (caspase-3) Jurkat (AID 655); settings: Jurkat caspase-3 activation, luminescence; caspase-3 activation: at 92.2 µM (top of the series), DMSO = 0%, tamoxifen = 100%;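 further: cells exposed to compound for 16 h at 37 °C before reading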
Procedure, shortened: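 5000 Jurkat cells/well; compound 16 hr, 37 °C; Caspase-Glo 3/7 added, 20 min RT; luminescence read. Norm: DMSO = 0%, tamoxifen 100 uM = 100%. AC50, Hill model.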

[15] = Cellular Toxicity (caspase-3) HUV-EC-C (AID 656); settings: HUV-EC-C cells, caspase-3 activation (apoptosis); series mostly up to 92.2 µM
Procedure, shortened: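 qHTS; HUV-EC-C, 1000 cells/well; 5 hr settle, 16 hr cmpd, 37°C; Caspase-Glo 3/7, 20 min RT; luminescence. Norm: DMSO = 0%, tamoxifen 100 uM = 100%. Hill-fit AC50.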

[16] = Cellular Toxicity (caspase-3) SHSY5Y (AID 657); settings: SH-SY5Y caspase-3 activation; series mostly up to 91.7 µM;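 further: cells exposed to compound for 16 hours at 37 °C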
Procedure, shortened: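 qHTS, SH-SY5Y, 1500 cells/well, 5 h pre-incubation 37 °C; compound 16 h 37 °C; Caspase-Glo 3/7 1 h RT; luminescence. Norm.: DMSO = 0, 10 uM staurosporine = 100%. Hill fit → AC50.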

[17] = Cellular Toxicity (caspase-3) BJ (AID 658); settings: BJ fibroblasts, luminescence; Potency: caspase-3 activation; series mostly up to 91.7 µM;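 further: cells exposed to compound for 16 hours; 0% = DMSO basal and 100% = 10 µM staurosporine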
Procedure, shortened: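 Caspase-Glo 3/7 luminescence, read 1 hr after reagent at room temperature, in normal BJ fibroblasts exposed 16 hours at 37 °C. AC50 values from Hill-equation concentration-response, scaled between DMSO basal and 10 uM staurosporine as 100%.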

N=C1C=CC(=C(c2ccc(N)cc2)c2ccc(N)cc2)C=C1
active: Potency [2] 3.98 µM | Potency [3] 19.6 µM | Potency [4] 18.6 µM | Potency [8] 3.98 µM | Potency [9] 3.16 µM | viability change, negative = cytotoxic [10] -99.9% | Potency [11] 7.94 µM
inactive: Potency [1] > 11.4 µM | activity, negative = inhibition [5] -20.9% | Potency [6] > 46 µM | Potency [7] > 9.22 µM | Potency [12] | Potency [13] | Potency [14] | Potency [15] | Potency [16] | Potency [17]
